Growth data for 15 compounds are collected here from PubChem BioAssay (NCI).

Molecules are shown by their SMILES. About 83,000 compounds went through this panel and 20% of them were active in at least one assay; those are over-represented in the sample as a whole.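 Activity criterion: percent growth below 10, measured after cells in 96-well plates were exposed to a single compound concentration for 48 hours.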 A number with no mark means an inactive call. Active and inactive are the calls of the source.

Common to all, as to test: NCI-60 one-dose screen, 48 h (100 = growth as untreated, 0 = no growth, -100 = all killed)
Details in all cases: 10 µM

In assay [1] the test system is SR leukemia.
In assay [2] the test system is RPMI-8226 leukemia.
Assay [3] has as its system OVCAR-8 ovarian.
The test system of assay [4] is OVCAR-5 ovarian.
For assay [5], the system named is OVCAR-4 ovarian.
In assay [6] the test system is SK-OV-3 ovarian.
Assay [7] deals with IGROV1 ovarian.
The subject of assay [8] is OVCAR-3 ovarian.
Assay [9] has as its system HS 578T breast.
Assay [10] has as its system NCI/ADR-RES ovarian.
The subject of assay [11] is T-47D breast.
Assay [12] has as its system BT-549 breast.
In assay [13] the test system is MDA-MB-435 melanoma.
The test system of assay [14] is SW-620 colon.
Assay [15] relates to MCF7 breast.
Assay [16] relates to HCC-2998 colon.
The subject of assay [17] is KM12 colon.
The subject of assay [18] is MDA-MB-468 breast.
The test system of assay [19] is HCT-116 colon.

Turning to `CN1CCCN(Cc2ccc(C(=O)Nc3cccc(Nc4ccc5c(O)cccc5n4)c3)cc2C(F)(F)F)CC1`, the growth in assay [1] is 11.4%; in assay [2] it was 2.61% (active); in [3], -22% (active); in assay [4] it was -82.1% (active); in assay [5], -43.5% (active); in assay [6] it was -58.9% (active). Besides, the growth is -78.9% (active) in [7]; -35.8% (active) in [8]; -41.2% (active) in assay [9]; 37.7% in assay [10]; -27.7% (active) in [11]; -75.2% (active) in [12]. The growth is -96.5% (active) in assay [13]; -92.7% (active) in assay [14]; -96.5% (active) in [15]; -85.3% (active) in assay [16]; -11% (active) in assay [17]; -94.5% (active) in assay [18].
As for `Nc1nnc(-c2c[nH]c3ccc(F)cc23)c(-c2c[nH]c3ncccc23)n1`, the growth in [1] is 20.6%; in [2], 60.3%; in [3] it was 46.7%; in assay [4], 78.8%; in [5] it was 81.4%; in [6] it was 92%. The growth in [7] is 33.5%; in assay [8], 59.3%; in assay [9], 29.1%; in assay [10], 101%; in assay [11], 31.7%; in assay [13], 60.9%. For the same compound, the growth in assay [14] is 73.6%; in assay [15] it was 34%; in assay [19], 25%; in assay [16], 97.9%; in assay [17] it was 49.5%; in [18], 54.1%.
Consider `COc1ccc(CN2[C@@H](C(=O)NCc3ccc(C(=O)NO)cc3)Cc3c([nH]c4ccccc34)[C@@H]2C)cc1`, for which the growth in assay [1] was 14.5%; in assay [2] it was 20.1%; in assay [3], 27.9%; in [4], 4.29% (active); in assay [5], 40.1%; in [6] it was -8.39% (active). For the same compound, the growth in assay [7] was 12.4%; in assay [8], 11.1%; in assay [9] it was -5.59% (active); in [11] it was 13.9%; in [12] it was 43.6%; in assay [13], -36.4% (active). The growth in assay [14] was -31.3% (active); in assay [15], 15.8%; in assay [19], 9.97% (active); in [16], 14.6%; in assay [17], 20.4%; in [18], 7.58% (active).
As to `O=C(CSc1nnc(-c2ccc3nc(-c4ccc(Cl)cc4)[nH]c3c2)o1)Nc1ccc(Br)cc1`, the growth in assay [1] is 3.26% (active); in assay [2] it was 0.539% (active); in assay [3] it was -43.5% (active); in [4], 39.5%; in assay [5], 16.4%; in assay [6], 60.2%. In addition, the growth in assay [7] was 23.2%; in assay [8] it was -15.9% (active); in assay [9] it was -16.5% (active); in [10], 10.9%; in assay [11], 53.7%; in [12] it was -69.8% (active). Besides, the growth was -88% (active) in assay [13]; -20.9% (active) in assay [14]; -25% (active) in assay [15]; 28.9% in assay [16]; 15.6% in [17]; -4% (active) in assay [18].
In the case of `COc1cccc(-c2ccnc(/N=C(\N)Nc3ccc(S(=O)(=O)Nc4nc(C)cc(C)n4)cc3)n2)c1`, the growth in assay [1] was 100%; in assay [2] it was 90.1%; in [3], 102%; in assay [4], 107%; in assay [5] it was 96%; in assay [6] it was 84%. Also, the growth in [7] was 83.4%; in [8], 99.3%; in assay [9], 86.4%; in assay [10] it was 103%; in [11] it was 88.4%; in assay [13], 109%. In addition, the growth in assay [14] is 105%; in [15], 75.9%; in assay [19], 103%; in assay [16] it was 114%; in assay [17], 98%; in assay [18], 115%.
Regarding `CN1CCN(Cc2ccc(NC(=O)c3cncc(C#Cc4cnc5ccc(N[C@@H]6CCOC6)nn45)c3)cc2C(F)(F)F)CC1`, the growth in assay [1] is -18.5% (active); in assay [2], -24.1% (active); in assay [3], -96.2% (active); in assay [4] it was -91.6% (active); in assay [5] it was -66.3% (active); in [6], -83.1% (active). Moreover, the growth in assay [7] was -91.6% (active); in [8] it was -90.3% (active); in assay [9], -41% (active); in assay [10], -77.5% (active); in [11], -63.2% (active); in assay [12], -71.3% (active). The growth in assay [13] was -87.6% (active); in assay [14], -41.9% (active); in [15], -88.1% (active); in assay [17], -90.7% (active); in assay [18], -96.2% (active).
Consider `N#Cc1c(NC(=O)c2cccc(C(F)(F)F)c2)sc2c1CCC(O)=C2`, for which the growth in assay [1] is 14.6%; in [2] it was 25%; in assay [3], 41.6%; in assay [4], 119%; in assay [5], 29.5%; in [6] it was 40.3%. Also, the growth in assay [7] is 34.4%; in assay [8], 36.8%; in assay [9] it was 44.1%; in assay [11] it was 16.5%; in assay [12], 44.6%; in assay [13] it was 9.7% (active). For the same compound, the growth in assay [14] is 35.4%; in assay [15], 27.9%; in assay [19], 40.4%; in assay [16], 36.3%; in assay [17], 23.1%; in [18] it was -18.6% (active).
As to `COc1ccc2[nH]c(=O)c(CSc3cccc(N)c3)cc2c1`, the growth was 39.1% in assay [1]; 44.8% in assay [2]; 59.2% in [3]; 91.6% in assay [4]; 49.8% in assay [5]; 94.5% in assay [6]. In addition, the growth was 74.1% in assay [7]; 66.9% in [8]; 95% in assay [9]; 73% in assay [10]; 37.5% in assay [11]; 75.1% in assay [12]. For the same compound, the growth in assay [13] is 31.6%; in assay [14], 25%; in assay [15] it was 31%; in assay [16], 44.6%; in assay [17], 4.43% (active); in assay [18], 34.7%.
On to `COc1ccc(CN2[C@H](C(=O)NCCCCCCC(=O)NO)Cc3c([nH]c4ccccc34)[C@H]2C2CC2)cc1`, for which the growth in assay [1] was 16%; in assay [2] it was 15.7%; in [3], 2.69% (active); in assay [4], -21.2% (active); in assay [5], 40.6%; in [6] it was -33.5% (active). For the same compound, the growth in assay [7] was -42.4% (active); in assay [8], 3.23% (active); in assay [9], -1.3% (active); in assay [10], 61.9%; in [11], -10.3% (active); in [13] it was -49.1% (active). The growth in assay [14] was -68.1% (active); in assay [15] it was 6.39% (active); in assay [19], 2.09% (active); in [16] it was -36.7% (active); in [17] it was 12.5%; in [18], 4.06% (active).
As to `O=C(N/C(=C1/OCCN1Cc1ccccc1)[P+](c1ccccc1)(c1ccccc1)c1ccccc1)c1ccccc1`, the growth was 8.3% (active) in [1]; 0.374% (active) in assay [2]; 16.5% in assay [3]; 67.3% in assay [4]; 21.2% in [5]; 23% in assay [6]. The growth in [7] was 2.86% (active); in [8], -7.02% (active); in [9], -2.64% (active); in assay [10], 97.8%; in assay [11], 11.2%; in [12] it was -16.4% (active). Moreover, the growth was 18.5% in [13]; 12.5% in [14]; 1.56% (active) in assay [15]; -10.8% (active) in [16]; -1.17% (active) in assay [17]; -30% (active) in assay [18].
Take `CCCn1c(=O)c2[nH]c(-c3ccc(OCc4nc5ccc(C#N)cc5[nH]4)cc3)nc2n(CCC)c1=O`: the growth in assay [1] was 59.5%; in [2] it was 68.9%; in [3] it was 66.3%; in [4] it was 113%; in assay [5], 78.9%; in [6], 85.5%. In addition, the growth in assay [7] is 62.2%; in assay [8], 68%; in [9] it was 40%; in [10], 97.1%; in assay [11], 35.7%; in assay [12], 92.6%. The growth in [13] was 97.5%; in assay [14], 80.5%; in [15], -48.9% (active); in assay [17], 75.5%; in assay [18] it was 65.9%.
Consider `CCOC(=O)C(Cc1ccccc1)N1C(=O)/C(=C/N2N=C(c3ccc(OC)cc3)CC2c2ccc3ccccc3c2)SC1=S` (stereo not drawn), for which the growth in assay [1] was 6.53% (active); in assay [2] it was 4.07% (active); in assay [3], 17.1%; in assay [4], 39.3%; in assay [5], 35.1%; in assay [6], 9.93% (active). For the same compound, the growth was 13% in assay [7]; 15.1% in assay [8]; 1.03% (active) in [9]; 54.1% in assay [10]; 14.6% in assay [11]; 16.3% in [13]. The growth was 13.4% in assay [14]; 0.163% (active) in [15]; 7.1% (active) in assay [19]; -92% (active) in [16]; 9.78% (active) in assay [17]; -34.1% (active) in assay [18].
`O=C(CNc1nc(-c2ccccc2)cs1)Nc1cccc(Cl)c1`: the growth was -15% (active) in [1]; 26% in assay [2]; 32.1% in [3]; 40.9% in assay [4]; 32.5% in assay [5]; 37.7% in assay [6]. Besides, the growth in assay [7] was 29.4%; in [8], 32.2%; in assay [9], 32.4%; in assay [10] it was 19.5%; in [11] it was 7.64% (active); in assay [13] it was 42.1%. The growth was 35.9% in assay [14]; 21.8% in assay [15]; 27.6% in assay [19]; 33.2% in assay [16]; 23.6% in assay [17]; 10.7% in assay [18].
Regarding `CC1(C)[C@@H](NCO)CC[C@]2(C)[C@H]3C(=O)C=C4[C@@H]5C[C@](C)(CO)CC[C@]5(C)CC[C@@]4(C)[C@]3(C)CC[C@@H]12`, the growth was 10.3% in assay [1]; -1.48% (active) in assay [2]; 70.9% in assay [3]; 66.1% in assay [4]; 55.4% in [5]; 92.8% in assay [6]. In addition, the growth in [7] was 53.8%; in [8], 85.4%; in [9] it was 44%; in [11], 63.9%; in assay [12] it was 81.8%; in [13], 59.9%. In addition, the growth in assay [14] is 35.2%; in assay [15], 33.7%; in assay [19] it was 37.8%; in assay [16] it was 40.8%; in assay [17], 65.7%; in assay [18], 47.2%.
For `COc1ccc2c(c1)N=C(C(=O)O)/C2=C/c1sc(Nc2ccc(O)cc2)nc1O`, the growth was 24.9% in assay [1]; 65.7% in assay [2]; 80.8% in assay [3]; 109% in [4]; 74.7% in assay [5]; 86.1% in assay [6]. Further, the growth in [7] was 74.6%; in assay [8], 72.9%; in assay [9], 50.9%; in [10], 93.3%; in assay [11], 45.4%; in [13], 8.85% (active). In addition, the growth is 74.7% in assay [14]; 27.9% in [15]; 64.7% in [19]; 74.7% in [16]; 57.9% in [17]; 12.3% in assay [18].
